TCR CD3 inh: inhibitors of human TCR-CD3 interaction, primary screen, biochemical, fluorescence, TAMRA-labeled TCR probe. AID 651800, 2012. inhibition, % at 9.4 µM. hit rate 0.37% among 360,000. T-cell receptor (TCR); in the data active means inhibition above about 19%;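 further: recombinant mutant TCR 2C K166C tagged with TAMRA read by polarization; 0% = receptor in buffer alone and 100% = receptor with positive control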
LEDGF integ inh: blockers of LEDGF/p75-dependent integrase strand transfer – biochemical, TR-FRET, high throughput, primary screen; TR-FRET IN-LEDGF/p75 DNA integration, Eu/Cy5; inhibition, % at 3.7 µM; hit rate 0.64% among 370,000;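 active means inhibition above the screen-wide mean plus 3 SD, cut at about 13% in these data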;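 further: signal is the Cy5 over europium emission ratio at 671 and 618 nm; 0% = plate median of compound wells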
Rin1 Abl inh: inhibitors of Rin1-Abl protein binding, primary screen, biochemical, TR-FRET. Tyrosine-protein kinase ABL1 (Homo sapiens) + Ras and Rab interactor 1 (Homo sapiens), …. AID 588664, 2011. inhibition, % at 7.35 µM. hit rate 0.4% among 360,000; in the data active means inhibition above about 5%, passing the limit was not always enough
UHRF1 binding: UHRF1 methylated DNA binding inhibitors, primary screen, counter-screen for MBD2 inhibitor project, biochemical, TR-FRET, human UHRF1, single concentration. hit rate 0.75% among 370,000. UHRF1 binding to methylated oligo. inhibition, % at 4.4 µM. AID 687016, 2013. E3 ubiquitin-protein ligase UHRF1 (Homo sapiens), Q96T88; in the data active means inhibition above about 21%;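 further: UHRF1 SRA domain binding a hemimethylated CpG hairpin DNA probe; 0% = median of test compound wells and 100% = reference inhibitor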
MBD2 inh: inhibitors of MBD2 binding to methylated DNA, primary screen, biochemical, TR-FRET, DNA-binding domain, human. Methyl-CpG-binding domain protein 2 (Homo sapiens), Q9UBB5. MBD2 binding to methylated oligonucleotide. inhibition, % at 4.4 µM. hit rate 0.31% among 370,000. AID 686964, 2013; in the data active means inhibition above about 13%
IN multimer act: HIV-1 IN multimer formation enhancers, counter-screen for LEDGF/p75 integration inhibitor project, biochemical, TR-FRET; shares compounds with LEDGF integ inh; TR-FRET HIV-1 integrase multimerization; activation, % at 7.7 µM; hit rate 17% among 2,000; AID 1053131, 2014; in the data active means activation above about 8.9%
TRFRET interf: TR-FRET optical interference artefacts, confirmation, artefact control for LEDGF/p75-dependent integration inhibitor project, biochemical, HIV-1 IN multimerization; shares compounds with LEDGF integ inh; TR-FRET optical interference counterscreen; inhibition, % at 7.7 µM; 2,000 tested, under 10 active; AID 1053135, 2014;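 active means inhibition above the mean over all tested compounds plus 3 SD, which no compound reached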;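 further: 0% = integrase with antibodies and DMSO and 100% = antibodies without integrase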
LEDGF integ conf: inhibitors of HIV-1 IN-LEDGF/p75 DNA integration, confirmation, biochemical, TR-FRET. shares compounds with LEDGF integ inh. TR-FRET LEDGF/p75-dependent HIV-1 integration. inhibition, % at 3.7 µM. hit rate 36% among 2,000; in the data active means inhibition above about 14%
Active calls of the source: *; / = not tested or not shown. Shown are actives, neighbours in structure and some others; about 2% of the full set was active somewhere.

SMILES	TCR CD3 inh	LEDGF integ inh	Rin1 Abl inh	UHRF1 binding	MBD2 inh	IN multimer act	TRFRET interf	LEDGF integ conf
Cc1noc(/C=C/N(C)C)c1S(=O)(=O)N1CCCC(C(=O)NCc2cccs2)C1 (stereo not drawn)	2	17*	1	-1	-3	0	-2	-6
Cc1nc2c(O)c3c(c(O)c2nc1C)C1C=CC3CC1	4	21*	0	6	-7	2	-6	2
C=CCN1C(=O)[C@@H](CC(=O)NCc2cccc3ccccc23)[C@]2(C(=O)OCC)CCCCC/C=C/12	/	8	/	1	2	/	/	/
Cc1c(C(=O)NCCC#N)sc(=O)n1Cc1ccc(C(=O)N(C)C)cc1	2	32*	-3	-1	3	-1	5	-5
COc1ccc(CN2C(C(=O)NCC(C)C)CSCCS2(=O)=O)cc1 (stereo not drawn)	/	4	/	0	-1	/	/	/
COc1ccc(/C=N/Nc2nnc(C)n2N)cc1OC(C)=O	-2	32*	2	8	-5	1	-3	3
CN(CCC#N)S(=O)(=O)c1cc2c3c(c1)CCN3C(=O)CC2	-2	-2	-2	-3	-4	/	/	/
CCOC(=O)[C@]12CCC=C1N(Cc1ccccc1)C(=O)[C@H](CC(=O)NCCCCc1ccccc1)C2	4	0	/	-3	-1	/	/	/
COc1ccc(-n2nc(C(=O)NCc3ccco3)c3ccccc3c2=O)cc1	9	-1	4	1	4	/	/	/
O=C(NCCN1CCCC(O)C1)c1cc(COc2cccc(C(F)(F)F)c2)on1 (stereo not drawn)	-2	2	-2	0	-3	/	/	/
Cc1ccc(Oc2ncccc2C(=O)NCC(=O)O)cc1	-3	17*	4	0	-6	0	0	0
COc1ccc(OC)c(NC(=O)COC(=O)C2CCCCC2)c1	6	5	-1	4	4	/	/	/
CC(OC(=O)/C=C/c1ccco1)C(=O)Nc1cccc([N+](=O)[O-])c1 (stereo not drawn)	6	3	-3	-3	1	/	/	/
CCCn1nc(C(=O)Nc2cccc(S(=O)(=O)N(C)c3ccccc3)c2)c2ccccc2c1=O	-1	0	-3	-3	-4	/	/	/
NCC1C2CCC(O2)C1CO (stereo not drawn)	2	56*	2	-2	4	0	0	-2
O=C(OC(C(=O)NCc1ccccc1)c1ccccc1F)c1ccco1 (stereo not drawn)	-2	2	0	0	-7	/	/	/
CC(C)C(=O)Nc1ccc2c(c1)nc(CCN1CCN(C)CC1)n2C	1	13*	-2	5	0	0	2	-3
CC(=O)c1ccc(NC(=O)C(C)OC(=O)/C=C/c2ccco2)cc1 (stereo not drawn)	3	19*	0	6	-8	1	-6	3
Cc1cccc(-c2cccc3c4c([nH]c23)[C@@H]2C[C@H](N(C)C(=O)Nc3ccccc3)[C@H]([C@H](C)O)CN2CC4)c1	/	5	/	1	1	/	/	/
O=C1C=C(O)c2[nH]c(=O)ccc2C1=O	9	26*	-2	10	-10	30*	-106	51*
c1ccc(-c2cn3nc(-c4ccccc4)cnc3n2)cc1	-3	90*	-2	0	-2	-1	2	-3
COC(=O)c1sccc1N/C=C(\C#N)S(=O)(=O)C(C)(C)C	3	79*	-3	2	-1	0	0	0
